In the library only some 0.7% were active in any assay of this set; here they are far more common.
Epigenetic derep – regulators of epigenetic silencing causing reporter derepression in mouse cells | murine LDR cells, GFP reporter derepression, 30 h | Potency, µM (highest dose often 53.9 µM), for inactives: at the top dose GFP activation, most hits filed as activators | 0.2% of 280,000 active; also: % of control where 0% means no effect; nearly all actives have a fitted effect of over 60% in size
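Murine LDR cells carrying a silenced, genomically integrated CMV-driven GFP reporter were exposed to compound for 30 hours at 37 C. After PBS washes, GFP-positive cells (20–120 um objects) were counted by laser-scanning microplate cytometry.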
GLS inhibitor – inhibitors of human glutaminase (GLS) | GLS enzymatic activity, qHTS titration | Potency, µM (series often up to 45.5 µM), inactives show at the top dose activity change, negative = inhibition, usual class: inhibitors | 0.21% of 410,000 active | AID 624170; also: % is scaled to controls: 0 for no effect and ±100 for the full control effect
Target sequence (O94925 whole entry, looked up): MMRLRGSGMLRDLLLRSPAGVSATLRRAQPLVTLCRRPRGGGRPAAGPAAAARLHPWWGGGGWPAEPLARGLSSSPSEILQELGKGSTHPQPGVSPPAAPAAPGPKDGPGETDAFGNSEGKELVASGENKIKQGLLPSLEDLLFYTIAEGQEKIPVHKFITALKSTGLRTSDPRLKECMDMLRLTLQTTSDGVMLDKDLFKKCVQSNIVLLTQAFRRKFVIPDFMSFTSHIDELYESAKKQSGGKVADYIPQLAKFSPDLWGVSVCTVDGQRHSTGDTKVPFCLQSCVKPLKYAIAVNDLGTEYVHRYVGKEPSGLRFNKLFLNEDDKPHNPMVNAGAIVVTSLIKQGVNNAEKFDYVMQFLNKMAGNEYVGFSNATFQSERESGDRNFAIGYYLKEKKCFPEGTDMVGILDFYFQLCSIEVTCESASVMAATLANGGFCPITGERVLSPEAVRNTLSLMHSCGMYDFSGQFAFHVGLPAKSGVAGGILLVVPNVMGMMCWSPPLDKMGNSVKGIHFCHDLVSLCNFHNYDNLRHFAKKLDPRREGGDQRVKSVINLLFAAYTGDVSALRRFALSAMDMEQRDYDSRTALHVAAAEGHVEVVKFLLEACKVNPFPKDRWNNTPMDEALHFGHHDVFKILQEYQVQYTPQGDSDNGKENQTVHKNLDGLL
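Glutamate formation by hKGA was monitored fluorometrically using coupled glutamate oxidase, HRP and Amplex Red. Substrate was added as 1 mM L-glutamine solution; incubation was 30 min at RT after an initial read.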
Vif-APOBEC3G blk – inhibitors of Vif-APOBEC3G interaction; 0.076% of 410,000 active; Q9HC16; Potency, µM (series often up to 46.1 µM), without a hit: at the highest dose activity, negative = active, actives largely listed as inhibitors; HeLa A3G-eYFP + Vif (tagged APOBEC3G with the HIV-1 protein that degrades it), YFP fluorescence, overnight; AID 602310; also: % is scaled to controls: 0 for no effect and ±100 for the full control effect; nearly all actives have a fitted effect of over 60% in size
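HeLa cells stably expressing Vif and C-terminally eYFP-tagged A3G, seeded overnight at 37 deg C, then exposed to compound by pintool overnight at 37 deg C. Rise in yellow fluorescence (Ex 488/Em 500-530, Acumen) marks blocked Vif-driven A3G degradation.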
PINK1 expr mod – modulators of PINK1 expression | PINK1 immunofluorescence, high-content cytometry, 24 h | Potency, µM (top dose mostly 76.6 µM), for the others: top-dose activation (PINK1 increase), hits mostly activators | 0.2% of 410,000 active | AID 624263; active = well fitted activation curve with a large enough effect; inconclusive = small, poorly fitted or top-dose-only effect; cell line not stated here; also: % of control where 0% means no effect; nearly all actives have a fitted effect of over 65% in size
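PINK1 protein level read as immunofluorescence by microplate cytometer in a fixed, stained stable cell line after 24 h exposure to five compound concentrations, with CCCP as control.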
Vif-A3F inh – blocks the Vif interaction with APOBEC3F; HeLa A3F-eYFP + Vif (tagged APOBEC3F with the HIV-1 protein that degrades it), YFP fluorescence increase; Potency, µM (doses to about 46.1 µM), for the others: at the top dose activity, negative = active; 0.2% of 390,000 active; AID 602313; also: % of control where 0% means no effect; nearly all actives have a fitted effect of over 65% in size
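HeLa cells stably expressing Vif plus C-terminally eYFP-tagged A3F were seeded, incubated overnight at 37 deg C, dosed with compound, incubated overnight again at 37 deg C. Yellow fluorescence (Ex 488/Em 500-530) reported blocked Vif-mediated A3F-eYFP degradation.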
The depositor's hits bear a star; ? = inconclusive; / = no result given. Unless noted, calls follow the shape of the dose curve; as a rule, active = well fitted curve in the direction sought with a large enough effect; inconclusive = small, poorly fitted or top-dose-only effect, or another doubt; inactive = no such curve, though single readings can be large; an effect the other way counts as inactive or inconclusive. Potency is read from the fitted curve at half-maximal effect.

SMILES | Epigenetic derep | GLS inhibitor | Vif-APOBEC3G blk | PINK1 expr mod | Vif-A3F inh
CCN(CC)c1ccc2cc(/C(N)=N/NC(=O)c3cccs3)c(=O)oc2c1 | 6.3µM* | / | / | / | /
CCN(CC)c1ccc(/C=C/C(=O)C2C(=O)C=C(C)OC2=O)cc1 (stereo not drawn) | 11µM* | 32% | 13% | ? | -314%
C(=N\Nc1nc(-c2cccnc2)nc2ccccc12)/c1ccccc1 | 0% | -11% | -11% | -1% | -4%
COc1cc(NC(=O)COC(=O)c2n[nH]c3ccccc23)c(C)cc1[N+](=O)[O-] | 0% | 4% | -7% | 45µM* | -4%
Cc1cccc(CNC(=O)c2ccc(Cn3c(=O)c4cccn4c4cccnc43)cc2)c1 | 18µM* | 1% | 0% | 0% | -27%
CC(=O)c1ccc(F)c(-c2cc(C)cc3c2OC(CNC(=O)c2cccnc2)C3)c1 (stereo not drawn) | / | / | / | 0% | /
CCCCOc1ccc(-c2cc(C(F)(F)F)c(C#N)c(SCC(=O)O)n2)cc1 | 25µM* | 6% | -9% | ? | 11µM*
COc1cc(-c2cc(C)c3cccc(OC)c3n2)cc2c1OCCN(C(=O)CCn1nc(C)cc1C)C2 | / | / | / | 0% | /
Cc1ccc(N2C(=O)[C@@H]3[C@H](C2=O)[C@H]2C=C(C(=O)c4ccccc4)C=CN2[C@@H]3C(=O)c2ccc(Cl)cc2)cc1 | 0% | -13% | -15% | 0% | 11µM*
COC(=O)c1ccc2c(=O)n(CCCCCC(=O)NCCc3ccccc3)c(=O)[nH]c2c1 | -1% | 11µM* | 2% | 1% | -1%
CN(C)c1ccc(/C=C2/C[N+](C)(C)C/C(=C/c3ccc(N(C)C)cc3)C2=O)cc1 | / | 25% | ? | 2% | 10µM*
CCOC(=O)Cn1c2ccccc2c2nc3ccccc3nc21 | -1% | 3% | 2% | -1% | ?
Cn1c(N2CCCCC2)nc2c1c(=O)n(Cc1cccc(Br)c1)c(=O)n2C | 3% | -8% | 2% | 0% | -6%
CC/C(=N/Nc1ccccc1)c1cnnc(-c2ccccc2)n1 | -1% | 6% | -6% | ? | 0%
Cc1cc(C)cc(C(=O)NCCn2cc(C(=O)N3CCSCC3)nn2)c1 | / | / | / | -1% | /
CS(=O)(=O)N1N=C(c2ccccc2)CC1c1ccc2c(c1)OCO2 (stereo not drawn) | -3% | 2% | 10µM* | 22% | ?
CC(C)N(C(=S)Nc1cccc(C(F)(F)F)c1)C(C)c1ccccn1 (stereo not drawn) | 0% | -22% | -3% | 32µM* | -5%
Cc1cnc(-n2ncc(C(=O)NCC3COCCO3)c2C2CC2)nc1-c1cccs1 (stereo not drawn) | / | / | / | 1% | /
COc1cc(CN2CCC3(CCC(CNC(=O)c4cc(C)nn4C)O3)CC2)ccc1F (stereo not drawn) | / | / | / | 0% | /
CC(C)(CC(=O)NCc1ccc(Cl)cc1Cl)CC1=NS(=O)(=O)c2ccccc2N1 | 1% | -1% | -7% | 45µM* | 0%
CS(=O)(=O)Nc1cccc(C2=NN(S(C)(=O)=O)C(c3ccc4c(c3)OCO4)C2)c1 (stereo not drawn) | 6% | 7% | ? | 2% | -16%
O=S(=O)(O)c1ccc(O)c2cc(Nc3ccccc3)ccc12 | / | 2.2µM* | -2% | 1% | 2%
COc1ccccc1CN1CCC2(CC1)c1ccccc1[C@@H](NC(=O)c1ccco1)[C@@H]2OC | / | / | / | -1% | /
O=C(O)c1cccc(-c2ccc(/C=c3/sc4nc5ccccc5n4c3=O)o2)c1 | ? | 13µM* | -18% | 5% | ?
Cc1cc(C(=O)Nc2ccccc2-c2nc(CNC(=O)C3COc4ccccc4O3)c(C)o2)c(C)o1 (stereo not drawn) | / | / | / | 0% | /
SMILES | Epigenetic derep | GLS inhibitor | Vif-APOBEC3G blk | PINK1 expr mod | Vif-A3F inh
Oc1cc(-c2nc3ccccc3s2)cc2c1OCCN(Cc1cccn1-c1ccc(Cl)cn1)C2 | / | / | / | 1% | /
CCCN1CC=C2C(C#N)=C(N)C(C#N)(C#N)C(c3cccc(OC)c3OC)C2C1 (stereo not drawn) | 1% | 1% | -14% | 10µM* | 0%
O=c1c2ccccc2nc(COc2ccccc2)n1/N=C/c1ccc(O)cc1O | 0% | 17% | -7% | 0% | -7%
COc1cc(=O)n2c(c1C(=O)N(C)Cc1nccs1)CCN(Cc1ccc(F)c(F)c1)CC2 | / | / | / | -1% | /
COc1cc(-c2noc(-c3cc4cccc(C)c4oc3=O)n2)cc(OC)c1OC | 0% | -11% | 8% | -1% | 4%
CCCCn1c(NC(=O)c2ccco2)c(S(=O)(=O)c2ccc(C)cc2)c2nc3ccccc3nc21 | 2% | 1% | ? | 1% | 25µM*
Nc1nonc1-c1nc2ccccc2n1CC(=O)Nc1ccccc1 | 2% | 0% | -13% | 12% | -5%
CCCCC/C=N/NC(=O)c1[nH]c2ccc([N+](=O)[O-])cc2c1C | 1% | -1% | 2% | -1% | 11%
CCCCN(CCCC)S(=O)(=O)c1ccc(C(=O)Nc2sc3c(c2C(N)=O)CCN(CC)C3)cc1 | ? | 4% | ? | 2% | 28µM*
